Out of some 13,000 compounds screened, about 3,200 (25%) showed an effect of 50% or more. The list shows a part of the results.
Test system: P. falciparum stage V gametocytes
Design: BacTiter-Glo ATP luminescence viability of purified stage V gametocytes in 384-well plates, per cent inhibition versus DMSO
Details: 48 h, 5 µM; inhibitor

First: CN1CC=C(c2c[nH]c3ccc(Sc4ccccc4)cc23)CC1 [TCMDC-138969]
Second: CC(C)C[C@H]1c2[nH]c3ccc(Cl)cc3c2CCN1C(=O)CCc1ccccc1 [TCMDC-135179]
The “% Inhibition” value of the first is higher: 5.413% for the first, 1.219% for the second.

First: CCN1CCN(Cc2ccc3nc(-c4cc(C)n(Cc5cc(Cl)ccc5OCc5ccccc5)n4)[nH]c3c2)CC1 [TCMDC-136884]
Second: Cc1cccc2[nH]c(-c3ccc(-c4ccc(CN5CCN(CCO)CC5)cc4)cc3)nc12 [TCMDC-133033]
The “% Inhibition” value of the first is higher: 23.91% for the first, 4.83% for the second.

First: Cn1c(=N)n(CC(=O)N2CCc3ccc(Cl)cc3C2Cc2ccc(Cl)c(Cl)c2)c2ccccc21 (centres unmarked) [TCMDC-138699]
Second: Cn1c(=N)n(CC(=O)OCc2ccc(OCc3ccccc3)cc2)c2ccccc21 [TCMDC-138698]
The “% Inhibition” value of the first is higher: 109.1% for the first, 4.888% for the second.

Going from CCC1CN(S(=O)(=O)c2ccc3c(c2)NC(=O)CC(=O)N3)c2cc(Cl)ccc2O1 (centres unmarked) [TCMDC-125278] to Cc1ccc(C(=O)Nc2ccc(-c3nc4ccccc4[nH]3)cc2)cc1S(=O)(=O)N1CCOCC1 [TCMDC-124532], the “% Inhibition” value falls from 25.65% to -13.26%.

Going from CCn1c(-c2cc(C)on2)nc2cnc(Oc3ccc(C(=O)N4CC(=O)N(C)C4C(C)(C)C)cc3)cc21 (centres unmarked) [TCMDC-134940] to CCc1cn(C)c2c(N3CCCC3=O)cc(C(=O)N[C@@H](Cc3ccccc3)[C@H](O)CNC(C)(C)c3cccc(OC)c3)cc12 [TCMDC-135196], the “% Inhibition” value rises from 2.551% to 90.21%.

Going from CCc1cn(C)c2c(N3CCCC3=O)cc(C(=O)N[C@@H](Cc3ccccc3)[C@H](O)CNCc3cccc(OC)c3)cc12 [TCMDC-135195] to CCc1cn(C)c2c(N3CCCC3=O)cc(C(=O)N[C@@H](Cc3ccccc3)[C@H](O)CNC(C)(C)c3cccc(C(F)(F)F)c3)cc12 [TCMDC-135197], the “% Inhibition” value rises from 21.06% to 87.86%.

Compared with CCc1c[nH]c2c(N3CCCC3=O)cc(C(=O)N[C@@H](Cc3ccccc3)[C@H](O)CNC(C)(C)c3cccc(C(F)(F)F)c3)cc12 [TCMDC-134402], CCc1c[nH]c2c(N3CCCC3=O)cc(C(=O)N[C@@H](Cc3ccccc3)[C@H](O)CNC(C)(C)c3cccc(OC)c3)cc12 [TCMDC-134404] is higher in “% Inhibition” value: 2.989% for the first, 44.35% for the second.

First: CCn1ncc2c(N3CCCC3=O)cc(C(=O)N[C@@H](Cc3ccccc3)[C@H](O)CNC(C)(C)c3cccc(C(F)(F)F)c3)cc21 [TCMDC-135064]
Second: Cc1cccc2c(C(=O)NC3CCN(Cc4ccccc4)CC3)cc(-c3cccnc3)nc12 [TCMDC-124900]
The “% Inhibition” value of the first is higher: 21.85% for the first, 15.64% for the second.

First: C[C@@H](NC(=O)c1nn(-c2ccc(Cl)cc2)c(=O)c2ccccc12)C(C)(C)C [TCMDC-124772]
Second: CC(C)(C)c1nn(-c2ccccc2)c2[nH]c(=O)c(CNC3CCCC3)cc12 [TCMDC-136483]
The “% Inhibition” value of the first is lower: -4.584% for the first, 5.874% for the second.

Compared with Cc1cccc(C(=O)Nc2ccnc(N(C)CCCN(C)Cc3cccc(O)c3)c2)c1 [TCMDC-134953], CC(C)CNC(=O)c1ccnc(-c2ccc(CNCCCc3ccccc3)cc2)c1 [TCMDC-134252] is higher in “% Inhibition” value: -14.35% for the first, -3.007% for the second.

Compared with Cc1nnsc1C(=O)Nc1ccc(-c2cccc(-c3nc4ccc(C(F)(F)F)cc4[nH]3)c2)cc1 [TCMDC-137085], Cc1nnsc1C(=O)Nc1cccc(-c2ccc(-c3nc4ccc(C(F)(F)F)cc4[nH]3)cc2)c1 [TCMDC-137088] is higher in “% Inhibition” value: 34.28% for the first, 70.24% for the second.

First: Cc1nnsc1C(=O)Nc1cccc(-c2ccc(-c3nc4ccccc4[nH]3)cc2)c1 [TCMDC-137083]
Second: Cc1nnsc1C(=O)Nc1cccc(-c2cccc(-c3nc4ccccc4[nH]3)c2)c1 [TCMDC-137078]
The “% Inhibition” value of the first is lower: 11.59% for the first, 82.4% for the second.

Going from Cc1nnsc1C(=O)Nc1ccc(-c2cccc(-c3nc4c(C)cccc4[nH]3)c2)cc1 [TCMDC-137087] to Cc1nnsc1C(=O)Nc1cccc(-c2cccc(-c3nc4c(C)cccc4[nH]3)c2)c1 [TCMDC-137086], the “% Inhibition” value falls from 78.56% to -18.91%.

Compared with Cc1nnsc1C(=O)Nc1cccc(-c2csc(-c3nc4ccccc4[nH]3)c2)c1 [TCMDC-132394], Cc1nnsc1C(=O)Nc1cccc(-c2cccc(-c3nc4ccc(F)cc4[nH]3)c2)c1 [TCMDC-137081] is higher in “% Inhibition” value: 19.6% for the first, 77.92% for the second.

First: Cc1nnsc1C(=O)Nc1ccc(-c2cccc(-c3nc4ccc(F)cc4[nH]3)c2)cc1 [TCMDC-137080]
Second: Cc1nnsc1C(=O)Nc1cccc(-c2ccc(-c3nc4ccc(F)cc4[nH]3)cc2)c1 [TCMDC-137082]
The “% Inhibition” value of the first is lower: -15.9% for the first, 79.62% for the second.

Going from Cc1nnsc1C(=O)Nc1cccc(-c2cccc(-c3nc4ccc(C(F)(F)F)cc4[nH]3)c2)c1 [TCMDC-137084] to NC(=O)c1cccc(C(=O)Nc2cccc(-c3cccc(-c4nc5ccc(F)cc5[nH]4)c3)c2)c1 [TCMDC-132198], the “% Inhibition” value falls from -5.727% to -10.48%.

Compared with Cc1cccc2[nH]c(-c3cccc(-c4ccc(NC(=O)c5cccc(C(N)=O)c5)cc4)c3)nc12 [TCMDC-132201], Cc1cccc2[nH]c(-c3cccc(-c4ccc(CN5CCCC5CN)cc4)c3)nc12 (centres unmarked) [TCMDC-132991] is higher in “% Inhibition” value: 3.68% for the first, 36.61% for the second.

Compared with O=S(=O)(c1c(Cl)cc(Cl)cc1Cl)N1CCCCC(c2ccc(F)c(F)c2)=N1 [TCMDC-135420], Cc1cccc2[nH]c(-c3ccc(-c4ccc(CN5CCCCC5)cc4)cc3)nc12 [TCMDC-133901] is higher in “% Inhibition” value: -45.8% for the first, -1.455% for the second.

Going from Cc1cccc(-c2cccc(CNc3nc(NCCc4ccc(O)cc4)nc(N4CCNCC4)n3)c2)c1 [TCMDC-133810] to Cc1cccc2[nH]c(-c3ccc(-c4cccc(CN5CCC(C(N)=O)CC5)c4)cc3)nc12 [TCMDC-132694], the “% Inhibition” value falls from 31.6% to -8.961%.

Compared with O=C(Nc1ccc(-c2oc(C(=O)NCCc3cccc(Cl)c3)cc2-c2ccncc2)cc1)Nc1cccc(Cl)c1 [TCMDC-135809], CC(=O)Nc1nc(C(=O)Nc2cccc(-c3ccc(-c4nc5ccc(F)cc5[nH]4)cc3)c2)cs1 [TCMDC-137126] is higher in “% Inhibition” value: -31.28% for the first, 7.232% for the second.

Compared with CC(C)CNC(=O)c1cncc(-c2ccc(CN3CCC(N4CCCC4)CC3)cc2)c1 [TCMDC-134236], Cc1cccc2[nH]c(-c3ccc(-c4ccc(CN5CCN(C6CCN(C)CC6)CC5)cc4)cc3)nc12 [TCMDC-133865] is higher in “% Inhibition” value: 32.19% for the first, 83.09% for the second.

Compared with COc1ccc(CNc2ncnc3c2[nH]c2ccc(F)cc23)cc1 [TCMDC-124466], O=C(Nc1cccc(-c2ccc(-c3nc4ccc(F)cc4[nH]3)cc2)c1)c1csnn1 [TCMDC-136900] is lower in “% Inhibition” value: 15.1% for the first, -0.6993% for the second.

First: Cc1cc2c(/C=C/C(=O)NC3CCC(CCN4CCc5ccc(C#N)cc5CC4)CC3)cccc2[nH]1 (centres unmarked) [TCMDC-139674]
Second: O=C(Nc1ccc2c(c1)CCN2C1CCN(Cc2ccc(F)cc2Cl)C1)c1ccco1 (centres unmarked) [TCMDC-135068]
The “% Inhibition” value of the first is higher: -23% for the first, -23.63% for the second.

Compared with CCN(CCC1(c2ccc(Cl)c(Cl)c2)CN(C(=O)c2cc(OC)c(OC)c(OC)c2)CCO1)C1CC2c3ccccc3CC21 (centres unmarked) [TCMDC-135570], O=C(N1CCN(c2ccnc3cc4c(cc23)N(Cc2ccccc2)CC4)CC1)C(F)(F)F [TCMDC-140138] is higher in “% Inhibition” value: -88.52% for the first, 5.48% for the second.

Compared with CC[C@H](C)CNC(=O)c1ccnc(-c2ccc(CNCCCc3ccccc3)cc2)c1 [TCMDC-134251], CC[C@H](C)CNC(=O)c1cncc(-c2ccc(CNCCCc3ccccc3)cc2)c1 [TCMDC-134246] is lower in “% Inhibition” value: 81.79% for the first, -1.463% for the second.

Compared with Cc1nc(N)nc(N)c1OCc1cccc2ccccc12 [TCMDC-131357], CCCC(C)Nc1nc(C)cc(NCCC(=O)Nc2ccccc2)n1 (centres unmarked) [TCMDC-134763] is higher in “% Inhibition” value: -0.5645% for the first, 23.15% for the second.

First: Cc1cccc2[nH]c(-c3ccc(-c4ccc(CN5CCCC(N)C5)cc4)cc3)nc12 (centres unmarked) [TCMDC-133863]
Second: Cc1cccc2[nH]c(-c3ccc(-c4ccc(CN5CCCC5CN)cc4)cc3)nc12 (centres unmarked) [TCMDC-132999]
The “% Inhibition” value of the first is higher: 93.4% for the first, 66.58% for the second.

Compared with Cc1cccc2[nH]c(-c3ccc(-c4ccc(CN5CCN(CCN6CCOCC6)CC5)cc4)cc3)nc12 [TCMDC-133931], Cc1cccc2[nH]c(-c3ccc(-c4ccc(CN5CCN(CCC#N)CC5)cc4)cc3)nc12 [TCMDC-133867] is lower in “% Inhibition” value: 6.93% for the first, -11.37% for the second.

Going from Cc1cccc2[nH]c(-c3ccc(-c4ccc(CN5CCN(c6ccncc6)CC5)cc4)cc3)nc12 [TCMDC-132919] to Cc1cccc2[nH]c(-c3ccc(-c4ccc(CN5CCN(CC6CCCN(C)C6)CC5)cc4)cc3)nc12 (centres unmarked) [TCMDC-133898], the “% Inhibition” value rises from 17.4% to 93.25%.

Compared with Cc1cccc2[nH]c(-c3ccc(-c4cccc(CN5CCCC5CN)c4)cc3)nc12 (centres unmarked) [TCMDC-132993], COC(=O)c1cccc(CNCc2ccc(-c3ccc(-c4nc5cc(C(F)(F)F)ccc5[nH]4)s3)cc2)c1.O=C(O)C(F)(F)F [TCMDC-132958] is lower in “% Inhibition” value: 21.61% for the first, -50.86% for the second.

First: O=C(Nc1cccc(OC2CCN(Cc3ccsc3)CC2)c1)c1ccc(C(F)(F)F)cc1 [TCMDC-133737]
Second: FC(F)(F)COc1ccc2ccccc2c1CNCCCCCCNCc1c(OCC(F)(F)F)ccc2ccccc12 [TCMDC-137816]
The “% Inhibition” value of the first is lower: -11.34% for the first, 113.4% for the second.

Going from Cc1cc(OCc2ccncc2)cc2c1C(=O)CC(C)(C)O2 [TCMDC-131314] to Cc1sc(C)c(C(F)(F)F)c1CNCCCNc1cc(=O)c2ccccc2[nH]1 [TCMDC-140766], the “% Inhibition” value falls from 21.7% to -57.97%.

FC(F)(F)COc1ccc2ccccc2c1CCNCCCCNCCc1c(OCC(F)(F)F)ccc2ccccc12 [TCMDC-137317] was tested, and the “% Inhibition” value was 103.9%.

— article PMC4552634, “A New Set of Chemical Starting Points with Plasmodium falciparum Transmission-Blocking Potential for Antimalarial Drug Discovery” (PLoS ONE, 2015)
